# Compound activity from PubChem.
# RORg inh = ROR gamma (mouse) transcription inhibition. P51450. Drosophila S2 Gal4-RORgamma UAS-luciferase reporter, 20 h. Potency, µM (highest dose often 53.6 µM), for the others: top-dose activity change, negative = inhibition, hits mostly inhibitors. 310,000 compounds, 5.4% hits. AID 2551; further: potency means the concentration at half of the fitted maximal effect; nearly all actives have a fitted effect of over 60% in size
# Target sequence (P51450 whole entry, looked up, the tested form may be a part): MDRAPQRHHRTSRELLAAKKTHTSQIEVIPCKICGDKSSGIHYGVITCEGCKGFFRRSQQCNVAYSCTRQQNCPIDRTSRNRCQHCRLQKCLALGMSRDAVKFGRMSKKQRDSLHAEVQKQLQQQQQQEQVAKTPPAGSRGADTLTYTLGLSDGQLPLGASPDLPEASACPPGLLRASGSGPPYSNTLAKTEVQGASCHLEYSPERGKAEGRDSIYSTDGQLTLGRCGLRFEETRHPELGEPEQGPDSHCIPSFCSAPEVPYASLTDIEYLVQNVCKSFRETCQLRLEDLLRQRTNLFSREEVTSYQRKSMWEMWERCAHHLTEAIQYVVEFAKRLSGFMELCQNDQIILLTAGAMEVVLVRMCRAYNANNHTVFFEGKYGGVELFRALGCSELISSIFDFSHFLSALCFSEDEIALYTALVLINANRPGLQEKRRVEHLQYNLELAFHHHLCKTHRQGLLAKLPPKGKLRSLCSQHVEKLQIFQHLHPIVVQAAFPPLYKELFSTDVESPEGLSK
#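 Drosophila S2 cells stably expressing Gal4-DBD/mouse RORγ fusion under metallothionein promoter plus UAS-luciferase; compound 1 h, then 700 uM CuSO4 induction for 20 h at ambient temperature; inhibition read as reduced luminescence.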
# TDP1 cell CPT = DT40-hTDP1 cell growth loss with CPT; chicken DT40 Tdp1-/-;hTDP1 cells + 20 nM CPT, ATP luminescence, 48 h; Potency, µM (series often up to 46.2 µM), inactives show at the highest dose activity change, negative = growth inhibition, usual class: inhibitors; 420,000 compounds, 12% hits; further: potency means the concentration at half of the fitted maximal effect; nearly all actives have a fitted effect of over 55% in size
#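 Cell growth measured by CellTiter-Glo luminescence after a minimum 48 h, 37 C compound exposure with 20 nM CPT in Tdp1-knockout DT40 cells stably expressing hTDP1, seeded 400/well; qHTS titration format.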
# ELG1 repair inh = ELG1-dependent DNA repair inhibition | HEK293T ELG1-luciferase reporter, luminescence, 16 h; DNA damage induced by 5-fluorouridine | Potency, µM (titrated, usually from 46.1 µM), inactives show at the highest dose activity change, negative = inhibition, usual class: inhibitors | 330,000 compounds, 2.3% hits; further: potency means the concentration at half of the fitted maximal effect; nearly all actives have a fitted effect of over 55% in size
#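 Quantitative HTS, concentration-response format. 2,000 cells/well co-treated with 5-fluorouridine and compound, 16 hr in 5% CO2 at 37 °C; ONE-Glo luminescence read after 30 min.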
# VP16 counter = counter-screen for ROR gamma inhibitors: Gal4-VP16 reporter; Drosophila S2 Gal4-VP16 UAS-luciferase, luminescence, 20 h; 310,000 compounds, 3.5% hits; AID 2546; Potency, µM (titrated, usually from 53.6 µM), without a hit: at the top dose activity, negative = inhibition, usual class: inhibitors;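 further: Gal4-VP16 expression switched on by copper sulfate through the metallothionein promoter; potency means the concentration at half of the fitted maximal effect; nearly all actives have a fitted effect of over 50% in size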
# IL-1B inflam inh = inflammasome signaling inhibition, IL-1 beta readout; THP-1 LPS/ATP IL-1B secretion, AlphaLISA, 16 h; stronger effect = lower value; activity change, % at 57.5 µM; 360,000 compounds, 4.7% hits; AID 743279; in the data active means activity change below about -50%; inconclusive means mostly about -30% to -49%
#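 Secreted IL-1B measured by AlphaLISA bead assay after 16 h compound exposure of THP-1 cells; compounds (final up to 57.5 uM) added 1 h before LPS (250 ng/mL) and ATP (1.25 mM) stimulation; lower signal means less secretion.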
# TDP1 cell noCPT = qHTS for Inhibitors of human tyrosyl-DNA phosphodiesterase 1 (TDP1): qHTS in cells in absence of CPT; DT40 Tdp1-/- hTDP1 cells, no CPT, ATP luminescence, 48 h; Potency, µM (series often up to 46.2 µM), inactives show top-dose activity change, negative = growth inhibition, most hits filed as inhibitors; 420,000 compounds, 15% hits; further: potency means the concentration at half of the fitted maximal effect; nearly all actives have a fitted effect of over 55% in size
#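 DT40 Tdp1-/-;hTDP1 cells, no CPT (DMSO vehicle only), 400 cells/well; compounds pin-transferred; ≥48 hr, 37 °C; CellTiter-Glo 30 min RT dark, luminescence read.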
# * hit, by the source's call; ? = inconclusive; · = not tested or not shown; ! = not active in a repeat; [ ] = remark or other dose. Most compounds without a hit are left out; they make up all but 21% or so of the library. Unless noted, the call rests on the fitted dose curve; in most records, active means well fitted curve in the direction sought with a large enough effect; inconclusive means small, poorly fitted or top-dose-only effect, or another doubt; inactive means no such curve, though single readings can be large; an effect the other way counts as inactive or inconclusive. On the % scale 0 is the no-effect control and ±100 the full control effect.
SMILES,RORg inh,TDP1 cell CPT,ELG1 repair inh,VP16 counter,IL-1B inflam inh,TDP1 cell noCPT
COc1ccc(-n2nc(C(=O)NCC(=O)N3CCC(C)CC3)c3ccccc3c2=O)cc1,4.5%,-4.3%,?,-17.1%,?,?
Cc1ccc(C2=NC(C(F)(F)F)(C(F)(F)F)c3c(n(-c4ccc(F)cc4)c(=O)[nH]c3=O)N2)cc1,?,23.1µM*,?,-12.4%,36.1,23.1µM*
c1ccc2c(c1)nnn2Cc1nnc2sc(-c3ccc4c(c3)OCCO4)nn12,7.7%,?,-12.4%,1.3%,6.4,16.4µM*
Cc1ccc(C)c(S(=O)(=O)NCc2ccc(C(=O)N3CCN(C)CC3)cc2)c1,-25.7%,-22.5%,4.2%,-4.1%,54.0,-11.7%
Cc1ccc(NC(=O)Cc2ccc(-n3c(C)nc4cccnc43)cc2)c(Cl)c1,·,5.17µM*,·,·,·,4.11µM*
C=CCn1c(COc2cccc(C)c2C)nnc1SCC(=O)N1CCN(c2ccccc2)CC1,?,?,20.6µM*,?,-54.9*,?
OCc1cn(-c2ccc(Cl)cc2)nn1,-2.4%,1.4%,16.9%,3.8%,1.4,-7.6%
COc1ccc(C(=O)CSc2nc3ccc([N+](=O)[O-])cc3[nH]2)cc1,?,?,?,3.3%,-2.4,16.4µM*
COc1cc(/C(C)=C/c2ccccc2)c2c(c1)oc1ccccc12,7.3%,?,-3.2%,-1.2%,·,14.1µM*
C[C@@]12C(=O)Nc3cc(F)ccc3C(=O)N1[C@H]1c3ccccc3OC[C@@H]1[C@@H]2c1ccccc1,·,?,?,·,-74.7*,?
COc1cc(Cl)c(C)cc1NC(=O)CCn1cnc2onc(-c3ccc(F)cc3)c2c1=O,·,18.4µM*,·,·,·,?
O=c1cc(C(F)(F)F)oc2c1ccc1ccccc12,0.5%,3.3%,-0.2%,-1.8%,-2.8,-27.7%
Cc1cc(Nc2cccc(C(F)(F)F)c2)nc2ccc(NC(=O)c3cncc(Br)c3)cc12,·,5.8µM*,·,·,·,5.17µM*
Cc1c(Cl)cccc1NC(=O)CCN1CCN(C)CC1,-0.7%,-29.6%,-0.3%,-1.2%,-13.3,17.7%
CC(=C/c1ccccc1)/C=N/N1CCN(Cc2ccc(C)cc2)CC1,2.0%,-0.7%,?,19.3%,-15.1,-5.6%
Nn1c(SCC(=O)N2CCCC2)nnc1-c1cccs1,·,-4.0%,·,·,-9.2,-11.3%
CCn1c(N2CCN(C(=S)NC)CC2)nc2ccccc21,1.5%,-24.5%,-1.7%,0.3%,-6.9,1.3%
CC1(C)CC(C(=O)N2CCOc3ccc(CN4CCN(Cc5ccccn5)CC4)cc3C2)CCO1 (stereo unspecified),·,10.5%,·,·,·,1.9%
C[C@@H]1CC[C@H](Cc2ccc(-n3cccc3)cc2)N1C(=O)OC(C)(C)C,·,?,·,·,0.9,18.4µM*
CC(CC(=O)Nc1ccc(Cl)c([N+](=O)[O-])c1)c1ccccc1 (stereo unspecified),?,?,-28.6%,-11.4%,-90.5*,?
Cc1ccc2[nH]c(=O)c(CN(Cc3ccccc3)Cc3nnnn3C3CCCC3)cc2c1,34.1%,20.6µM*,?,4.7%,-71.7*,?
Cc1ccccc1C(=O)n1nc(-c2ccco2)nc1NCc1cccs1,·,13µM*,·,·,·,?
CNC(=O)/C=C/c1cc(C(=O)c2ccc(Cl)cc2Cl)cn1C,-0.3%,?,-5.3%,-1.3%,22.4,?
O=[N+]([O-])c1ccccc1N=Nc1ccc(O)cc1O,·,?,·,·,-2.4,25.9µM*
COc1cccc(-c2nc3nc(C)cc(C)n3c2Nc2c(C)cccc2C)c1,·,?,·,·,-3.5,?
SMILES,RORg inh,TDP1 cell CPT,ELG1 repair inh,VP16 counter,IL-1B inflam inh,TDP1 cell noCPT
COc1ccc(CCNC(=O)c2cc(S(=O)(=O)N3CCCCC3)ccc2Cl)cc1,·,25.9µM*,?,·,-1.9,16.4µM*
COc1ccc(NC(=O)c2cc(-c3sc(NC(=O)c4ccccc4)nc3C)n(CCO)n2)cc1,·,?,·,·,-12.5,?
CC(=O)N(c1ccccc1)C1CCCC1,-10.7%,-8.9%,3.7%,1.3%,10.3,-11.8%
NCCOB(c1ccccc1)c1ccccc1,?,?,·,?,·,16.4µM*
CCOC(=O)c1cnc(SC2CC(=O)N(c3ccc(C)cc3)C2=O)nc1N (stereo unspecified),?,3.26µM*,·,?,0.0,4.11µM*
CCc1ccccc1NC1=NCC(=O)N1Cc1ccc(OC)cc1,8.5%,?,9.8%,6.5%,7.2,-16.1%
Cc1c(F)cccc1NS(=O)(=O)c1cccs1,·,7.5%,·,·,·,-5.4%
O=C(c1ccccc1)c1ccc(N2CCNCC2)cc1,38.5%,·,?,5.4%,·,·
NC(=O)CC(NC(=O)Cc1cccc2ccccc12)c1ccc(NCCc2ccccc2F)c([N+](=O)[O-])c1 (stereo unspecified),-20.5%,20.6µM*,8.7%,0.3%,20.4,?
CCCCNC(=S)Nc1ccc(OC)nc1,10µM*,-18.5%,1.8%,-2.1%,-16.1,-0.2%
O=C(Nc1ccccc1OCc1ccccc1)c1ccccc1Br,4.9%,-2.9%,10.8%,1.7%,-16.5,-7.0%
CC(C)(C)OC(=O)N[C@@H](Cc1ccccc1)c1nnc(S(=O)(=O)Cc2cccc(F)c2)o1,4.47µM*,1.3µM*,?,4.47µM*,-80.2*,1.3µM*
CCOC(=O)C1CCCN(C(=O)c2oc3ccccc3c2C)CC1 (stereo unspecified),·,?,·,·,24.3,-28.6%
Nc1nc(-c2ccc(F)cc2)cc(C(F)(F)F)n1,-2.1%,-6.0%,0.2%,5.2%,0.0,-3.1%
